# The list is not random: actives were taken first. Their share in the collection is about 21%.
# RORgamma inh: ROR gamma (mouse) transcription inhibition | P51450 | Drosophila S2 Gal4-RORgamma UAS-luciferase reporter, 20 h | Potency, µM (top dose mostly 53.6 µM), for inactives: at the top dose activity change, negative = inhibition, actives largely listed as inhibitors | 310,000 tested, 5.4% active | AID 2551; note: potency is the fitted concentration of half-maximal effect; nearly all actives have a fitted effect of over 60% in size
# Target sequence (P51450 whole entry, looked up, the tested form may be a part): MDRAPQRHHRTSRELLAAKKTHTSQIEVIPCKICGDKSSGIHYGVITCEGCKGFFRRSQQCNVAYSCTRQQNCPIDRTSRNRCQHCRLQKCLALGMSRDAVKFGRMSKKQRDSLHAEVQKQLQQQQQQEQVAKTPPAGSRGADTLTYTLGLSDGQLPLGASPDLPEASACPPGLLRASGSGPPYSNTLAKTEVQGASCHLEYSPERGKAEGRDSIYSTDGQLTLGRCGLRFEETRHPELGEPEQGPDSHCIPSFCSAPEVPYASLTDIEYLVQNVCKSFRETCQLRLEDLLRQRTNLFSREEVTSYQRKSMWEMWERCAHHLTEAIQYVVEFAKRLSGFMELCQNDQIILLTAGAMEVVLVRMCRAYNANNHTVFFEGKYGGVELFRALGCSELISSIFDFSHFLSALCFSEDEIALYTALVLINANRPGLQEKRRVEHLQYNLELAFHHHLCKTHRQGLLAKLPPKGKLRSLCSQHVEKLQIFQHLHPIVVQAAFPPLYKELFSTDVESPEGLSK
#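 Schneider cells (Drosophila), stable Gal4 DBD–ROR gamma + UAS-luc; 1 hr cmpd preincubation; Cu2+ induction 700 uM final; 20 hr ambient; luminescence.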
# DT40 TDP1 no CPT: qHTS for Inhibitors of human tyrosyl-DNA phosphodiesterase 1 (TDP1): qHTS in cells in absence of CPT. 420,000 tested, 15% active. Potency, µM (series often up to 46.2 µM), inactives show top-dose activity change, negative = growth inhibition, most hits filed as inhibitors. AID 686978, 2013. DT40 Tdp1-/- hTDP1 cells, no CPT, ATP luminescence, 48 h; note: potency is the fitted concentration of half-maximal effect; nearly all actives have a fitted effect of over 55% in size
#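 Growth kinetics read by CellTiter-Glo luminescence after ≥48 hr at 37 °C. Cells: DT40 Tdp1-/- stably carrying human TDP1, 400 per well, compound exposure in the absence of CPT (DMSO vehicle).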
# IL1B secr inh: inflammasome signaling inhibition, IL-1 beta readout; THP-1 LPS/ATP IL-1B secretion, AlphaLISA, 16 h; active compounds read low; 360,000 tested, 4.7% active; activity change, % at 57.5 µM; in the data active = activity change below about -50%; inconclusive = mostly about -30% to -49%
#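 Secreted IL-1B measured by AlphaLISA bead assay after 16 h compound exposure of THP-1 cells; compounds (final up to 57.5 uM) added 1 h before LPS (250 ng/mL) and ATP (1.25 mM) stimulation; lower signal means less secretion.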
# VP16 counter: inhibits Gal4-VP16 luciferase reporter, ROR gamma counter-screen; Drosophila S2 Gal4-VP16 UAS-luciferase, luminescence, 20 h; Potency, µM (series often up to 53.6 µM), inactives show at the top dose activity, negative = inhibition, actives largely listed as inhibitors; 310,000 tested, 3.5% active;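 note: Gal4-VP16 expression switched on by copper sulfate through the metallothionein promoter; potency is the fitted concentration of half-maximal effect; nearly all actives have a fitted effect of over 50% in size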
# ELG1 DNA repair: blocks ELG1-dependent DNA repair in HEK293T cells. 330,000 tested, 2.3% active. HEK293T ELG1-luciferase reporter, luminescence, 16 h; DNA damage induced by 5-fluorouridine. Potency, µM (highest dose often 46.1 µM), inactives show top-dose activity change, negative = inhibition, hits mostly inhibitors. AID 504467; note: potency is the fitted concentration of half-maximal effect; nearly all actives have a fitted effect of over 55% in size
#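 Reporter activity after DNA damage by 5-fluorouridine is monitored. Compound-treated cells incubate 16 hr at 37 °C, then ONE-Glo is added for 30 min before luminescence reading.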
# TDP1 cell CPT: DT40-hTDP1 cell growth loss with CPT; chicken DT40 Tdp1-/-;hTDP1 cells + 20 nM CPT, ATP luminescence, 48 h; Potency, µM (highest dose often 46.2 µM), for inactives: at the highest dose activity change, negative = growth inhibition, most hits filed as inhibitors; 420,000 tested, 12% active; note: potency is the fitted concentration of half-maximal effect; nearly all actives have a fitted effect of over 55% in size
#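 Chicken DT40 Tdp1-/- cells complemented with human TDP1, 400 cells/well, exposed to compounds plus 20 nM camptothecin for at least 48 h at 37 C; viability read as ATP content by CellTiter-Glo luminescence.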
# * marks the source's active call; other numbers are inactive results; ? = inconclusive; / = not tested or not shown; [ ] = remark or other dose. Unless noted, calls come from the whole dose curve; as a rule, active = well fitted curve in the direction sought with a large enough effect; inconclusive = small, poorly fitted or top-dose-only effect, or another doubt; inactive = no such curve, though single readings can be large; an effect the other way counts as inactive or inconclusive. % is set by controls: 0 for no effect and ±100 for the full control effect.
SMILES,RORgamma inh,DT40 TDP1 no CPT,IL1B secr inh,VP16 counter,ELG1 DNA repair,TDP1 cell CPT
Nc1cc(S(=O)(=O)c2ccc(N3CCCCC3)c(N)c2)ccc1N1CCCCC1,/,12µM*,40,/,/,9.2µM*
CCOc1cc(C(c2c(C)[nH][nH]c2=O)c2c(C)[nH][nH]c2=O)ccc1O,-25%,-8%,-63*,-8%,7%,-19%
Nc1nc(SCc2ccc(Cl)cc2Cl)c2ncn(C3OC(CO)C(O)C3O)c2n1 (centres undefined),/,-25%,-13,/,/,17%
CCOc1ccc(NC(=O)CN(Cc2ccccc2)S(=O)(=O)c2ccc3nc(C)sc3c2)cc1,/,26µM*,/,/,/,?
O=C(Nc1ccc2oc(-c3cccnc3)nc2c1)c1cc2ccccc2o1,-1%,-28%,-8,-8%,18µM*,?
CCN(c1ccccc1)S(=O)(=O)c1ccc(Cl)c(C(=O)Nc2ccncc2)c1,/,12µM*,4,/,/,?
Cc1nn(C)c(Cl)c1CN1CCCC(CO)(Cc2cccc(Cl)c2)C1 (centres undefined),1%,15µM*,-4,-12%,1%,15µM*
CCOC(=O)c1cn(CC#N)c2cc(F)c(F)cc2c1=O,-4%,-10%,0,2%,15%,4%
Cc1c(CCO)sc[n+]1CCc1ccccc1,/,7%,/,/,/,?
Cc1c(Cl)cccc1NC(=O)C(C)N(c1ccccc1)S(C)(=O)=O (centres undefined),/,?,/,/,/,-35%
CCCCCCCC(=O)N1CCN(c2cc3c(cc2F)c(=O)c(C(=O)O)cn3CC)CC1,6%,?,11,0%,-1%,23µM*
Cc1cc(C(=O)N[C@@H](c2ccccc2)[C@]2(C)C[C@H]2[C@@H](C)C(=O)Nc2ccc3ccccc3c2)n(C)n1,0%,/,/,-15%,/,/
Cc1cc(C)cc(-c2nc(-c3ccncc3)no2)c1,?,?,1,0%,?,?
CCN(CC)S(=O)(=O)c1ccc(N2CC(C(=O)N3Cc4ccccc4CC3C(N)=O)CC2=O)cc1 (centres undefined),/,-12%,-7,/,0%,-17%
CCCCOc1cc(C(=O)OCCN(CC)CC)ccc1N,4%[2.98 µM],?,-9,-4%[17 µM],-2%,?
Clc1nc(Nc2ccc(N3CCOCC3)cc2)c2ccccc2n1,?,?,-64*,-4%,?,?
COc1ccc(C(C(=O)OC(C)CN(C)C)c2ccccc2)cc1 (centres undefined),-14%,-2%,3,-6%,9%,1%
Cc1ccc(S(=O)(=O)N(C)Cc2ccc(C(=O)NN=C(CC(C)C)CC(C)C)cc2)cc1,10µM*,23µM*,-27,?,-22%,?
N#CCCn1c(=O)c(CCc2ccccc2)nc2cnc(Nc3ccccc3)nc21,-3%,-21%,/,4%,/,-2%
Cc1ccc(-n2ncc(N(C)C)c(Cl)c2=O)cc1,11µM*,2%,-11,?,?,-6%
CC(=O)c1c(C)[nH]c(C(=O)N2CCN(c3cc(Cl)ccc3C)CC2)c1C,5%,5.8µM*,21,-3%,3.7µM*,10µM*
O=C(Nc1ccccc1)N1CCCC2(CCN(C(=O)c3cnccn3)CC2)C1,-2%,-11%,/,1%,/,12%
COCCNc1oc(/C=C/c2ccc(F)cc2)nc1C#N,/,-23%,/,/,/,4%
Cc1ccc(S(=O)(=O)N2CCC(C(=O)N(C)C3CCS(=O)(=O)C3)CC2)cc1 (centres undefined),-7%,?,24,2%,-7%,23µM*
COc1cccc(/C(=N/O)C2CC2c2ccc(Cl)cc2)c1 (centres undefined),14%,-17%,-88*,-8%,13%,5%
SMILES,RORgamma inh,DT40 TDP1 no CPT,IL1B secr inh,VP16 counter,ELG1 DNA repair,TDP1 cell CPT
CCN1CCN(c2cc3c(nn2)Oc2ccccc2N3C)CC1,-40%,?,-12,-23%,?,?
Cc1nc(NCC(=O)c2c[nH]c3ccccc23)sc1C,/,?,/,/,/,6.3µM*
C#CC(C)OC(=O)c1nnc2c3ccccc3n(COC)c2n1 (centres undefined),-10%[10 µM],/,/,-7%[10 µM],/,/
Cc1cc(C(=O)COc2ccccc2[N+](=O)[O-])c(C)n1C1CC1,0%,?,2,-7%,?,23µM*
CCCCOc1cccc(C(=O)N(Cc2cccs2)C2CCS(=O)(=O)C2)c1 (centres undefined),1%,?,-6,-2%,?,?
CN(CC(O)COc1ccc(OCC(O)CN(C)C2CCCCC2)cc1)C1CCCCC1 (centres undefined),-9%,?,0,-14%,/,?
Nn1c(Cc2ccc(Br)cc2)n[nH]c1=S,-37%,-29%,6,6%,-1%,-15%
CC(=O)c1ccc2c(c1)N(Cc1ccc3ccccc3c1)C(=O)C(C)S2 (centres undefined),/,5.2µM*,0,/,/,5.8µM*
COc1ccc2cc(C#N)c(=O)oc2c1,7%,/,/,-6%,/,/
CCc1ccc(-c2nn(CC(=O)Nc3ccccc3C)c3c2cnc2ccc(C)cc23)cc1,/,14%,/,/,/,-1%
Cc1ccccc1NC(=O)c1ccc(-n2cncn2)nc1,18µM*,-17%,-5,-6%[0.365 µM],-26%,-12%
CC(=O)OCC#CCSc1nnc(-c2cccc(Br)c2)o1,/,-18%,/,/,/,-18%
O=C(O)[C@H]1[C@H]2C[C@H]3c4[nH]c5ccccc5c4CCN3C[C@@H]2CC[C@@H]1O,-19%,13µM*,/,-18%,/,11µM*
CCc1nc2c(c(=O)c3ccccc3n2C)c(=O)n1C1CCCCCC1,4%,16µM*,-7,12%,?,?
COc1c2c(cc3oc(CO[C@@H]4O[C@H](CO)[C@@H](O)[C@H](O)[C@H]4O)cc(=O)c13)O[C@H](C(C)(C)O)C2,/,-11%,17,/,?,1%

# Screening results from PubChem.
